Screening data as filed in PubChem.
This is a sample that favours compounds with a hit; in the whole collection about 5.5% have one here.
FBPA coupling cs: qHTS Assay for Inhibitors of Fructose-1,6-bisphosphate Aldolase from Giardia Lamblia: Coupling assay counterscreen; coupling enzyme system counterscreen, AmpLite Red fluorescence; activity change, negative = inhibition, % at 58.2 µM, hits read low; 0.67% of 290,000 active; in the data active means activity change below about -30%
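Final compound at 57.5 uM, incubated 10 min at RT with coupling enzyme reagent (glyceraldehyde-3-phosphate), then 20 min with substrate and AmpLite Red detection. Fluorescence read at 525/598 nm; tests interference with the coupling assay, not aldolase inhibition.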
Sfp inh: qHTS Assay for Inhibitors of Bacillus subtilis Sfp phosphopantetheinyl transferase (PPTase); 4'-phosphopantetheinyl transferase ffp (Bacillus subtilis), Q9F4F7; Potency, µM, without a hit: largest response in the series, negative = inhibition, usual class: inhibitors; Biochemical Sfp PPTase activity, qHTS; 3.5% of 310,000 active;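 further: the enzyme is Sfp with the accession as filed and its product quenches rhodamine fluorescence; potency means the concentration at half of the fitted maximal effect; 0% = enzyme reaction without inhibitor and -100% = no enzyme wells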
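Fluorescence-quenching assay with 15 nM Sfp, 5 uM rhodamine-CoA and 12.5 uM BHQ-2-labelled ybbR peptide in pH 7.6 Hepes/MgCl2 buffer. Enzyme was pre-incubated with compound for 15 min at room temperature. Rate was taken from the 30-min fluorescence change (525/598 nm).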
ELG1 repair inh: qHTS screen for small molecules that inhibit ELG1-dependent DNA repair in human embryonic kidney (HEK293T) cells expressing luciferase-tagged ELG1. HEK293T ELG1-luciferase reporter, luminescence, 16 h; DNA damage induced by 5-fluorouridine. Potency, µM (doses to about 46.1 µM), without a hit: top-dose activity change, negative = inhibition, hits mostly inhibitors. 2.3% of 330,000 active. AID 504467, 2011; further: potency means the concentration at half of the fitted maximal effect; nearly all actives have a fitted effect of over 55% in size
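In this reporter screen, reduction of luminescence relative to DMSO vehicle indicated activity. Compounds and 5-fluorouridine were added together to 2,000 cells per well, incubated for 16 hr at 37 °C, then developed with ONE-Glo.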
Giardia kill: Small Molecules that selectively kill Giardia lamblia: qHTS; Giardia lamblia trophozoite viability; activity change, % at 7.66 µM, hits read low; 0.15% of 340,000 active; in the data active means activity change below about -80%; inconclusive means between about -30% and that limit;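 further: parasites exposed to compound for two days anaerobically before the ATP read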
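Anaerobic 48 hrs incubation at 37 deg C of 100 trophozoites/well with test compounds; ATPLite 1-Step luminescence, 15-30 min RT, reports cellular ATP as viability.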
The depositor's hits bear a star; u = inconclusive; x = not tested or not shown. Unless noted, the call rests on the fitted dose curve; in most records, active means well fitted curve in the direction sought with a large enough effect; inconclusive means small, poorly fitted or top-dose-only effect, or another doubt; inactive means no such curve, though single readings can be large; an effect the other way counts as inactive or inconclusive. Unless noted, on the % scale 0 is the no-effect control and ±100 the full control effect.

SMILES	FBPA coupling cs	Sfp inh	ELG1 repair inh	Giardia kill
O=C(NCCN1CCOCC1)C1CC(=O)N(c2ccc(Cl)cc2)C1 (stereo not given)	2	16%	4%	-19
COc1ccccc1-c1n[nH]c(=S)n1N	3	45µM*	11%	11
O=C(NNC(=S)Nc1ccc(Cl)cc1)c1ccccc1OC(F)F	-1	15%	23µM*	-12
COC(=O)c1c(NC(=O)c2nc3ccccc3s2)sc2c1CCN(C(C)=O)C2	1	u	u	-4
CN1CCN(C(=S)C(=O)NCc2ccccc2)CC1	2	5%	5%	-2
Cc1cc(N2CCN(C)CC2)nc2ccc(NC(=S)N3CCN(c4ccc(F)cc4)CC3)cc12	1	25%	-14%	-85*
Cc1ccc2[nH]c(=O)c(CNC(C)(C)C)cc2c1	-20	5.6µM*	0%	-9
COc1ccccc1-c1sc2cc3c(cc2c1C#Cc1cncn1C)OCO3	x	x	-27%	3
COc1ccc(C(=O)Nc2cccc(-c3nnc(-c4ccco4)o3)c2)cc1	1	-3%	21µM*	0
COC(=O)c1[nH]c2ccc(Br)cc2c1NC(=O)CN1CCCc2ccccc21	3	19%	8.2µM*	-24
CCN(CC)CCOCCn1c(C)ccc1C	x	x	x	-13
CC1CCCCN1C(=O)CSc1nc(C2CC2)nc2c1cnn2-c1ccccc1 (stereo not given)	2	20µM*	u	-23
CC(C)c1ccc(/C=C/C(=O)Nc2ccc(CN3CCOCC3)cc2)cc1	-2	-7%	9.2µM*	-3
COc1ccccc1N1C(=O)Cc2ccccc2C1=O	-3	-13%	10%	-14
C=CCn1c(SCC(=O)Nc2sccc2C(N)=O)nc2ccc(Cl)cc2c1=O	-2	45µM*	u	6
S=c1[nH]nc(-c2ccccc2)n1/N=C/C=C/c1ccco1	-1	50µM*	9%	10
Cc1cc[n+](CC[n+]2ccc(C)cc2)cc1	x	x	3%	-17
CN(CC(=O)Nc1cccc(S(=O)(=O)N2CCCC2)c1)CC(=O)Nc1ccc(Cl)c(C(F)(F)F)c1	x	x	15µM*	6
CC(=O)O[C@@H](C)C#C[Si](C)(C)c1ccccc1	1	19%	x	x
CC(=O)N1CCN(C(=S)c2cccc([N+](=O)[O-])c2)CC1	11	-15%	8%	-24
O=c1cc(CSc2nc(NCc3ccc(Cl)cc3)c3ccccc3n2)nc2ccc(Cl)cn12	x	x	x	-4
O=C(/C=C/c1ccc([N+](=O)[O-])cc1)NCc1ccccn1	3	9%	-2%	-1
CN(C)NC(=S)NC1(C)CCS(=O)(=O)C1 (stereo not given)	4	89µM*	6%	-15
N#CC1=C(N)NC(SCC(=O)c2ccc(Cl)cc2)=C(C#N)C12CCCC2	-1	50µM*	u	16
O=C(Cc1c(F)cccc1Cl)Nc1cc(S(=O)(=O)N2CCCCC2)ccc1N1CCOCC1	-3	7%	18µM*	19
SMILES	FBPA coupling cs	Sfp inh	ELG1 repair inh	Giardia kill
COc1ccc([N+](=O)[O-])cc1/C=N/NC(=O)CNC(=O)C(c1ccccc1)c1ccccc1	-30*	-7%	-22%	-9
Cc1onc(-c2ccccc2Cl)c1C(=O)NC(=S)Nc1ccccc1C(N)=O	6	50µM*	-5%	-2
COc1ccc(CNC(=O)COC(=O)c2cc(-c3ccc(Cl)s3)nc3ccccc23)cc1	-3	-11%	-2%	-3
O=C(CN1C(=O)C2CC=C(Cl)CC2C1=O)N1CCOCC1 (stereo not given)	-36*	-16%	7%	-2
CCCCc1cc2c(cn1)C(=O)C(C)(OC(C)=O)C(=O)C2 (stereo not given)	-2	15%	x	x
CC(C)(C)OC(=O)NCCCCCNC(=O)c1nc[nH]c1C(=O)NCc1ccc(CNC(=O)OC(C)(C)C)cc1	x	x	6.5µM*	-18
